Results on 40 compounds are retold here after PubChem BioAssay.

A number with no mark means an inactive call. Calls of active or inactive are those of the source. Cut-off read from the data, not from the text of the source, unless noted: active = inhibition above about 42%; inactive = the rest.

Sequence of Nuclear receptor subfamily 5 group A member 2 (Homo sapiens) (O00482 whole entry, looked up): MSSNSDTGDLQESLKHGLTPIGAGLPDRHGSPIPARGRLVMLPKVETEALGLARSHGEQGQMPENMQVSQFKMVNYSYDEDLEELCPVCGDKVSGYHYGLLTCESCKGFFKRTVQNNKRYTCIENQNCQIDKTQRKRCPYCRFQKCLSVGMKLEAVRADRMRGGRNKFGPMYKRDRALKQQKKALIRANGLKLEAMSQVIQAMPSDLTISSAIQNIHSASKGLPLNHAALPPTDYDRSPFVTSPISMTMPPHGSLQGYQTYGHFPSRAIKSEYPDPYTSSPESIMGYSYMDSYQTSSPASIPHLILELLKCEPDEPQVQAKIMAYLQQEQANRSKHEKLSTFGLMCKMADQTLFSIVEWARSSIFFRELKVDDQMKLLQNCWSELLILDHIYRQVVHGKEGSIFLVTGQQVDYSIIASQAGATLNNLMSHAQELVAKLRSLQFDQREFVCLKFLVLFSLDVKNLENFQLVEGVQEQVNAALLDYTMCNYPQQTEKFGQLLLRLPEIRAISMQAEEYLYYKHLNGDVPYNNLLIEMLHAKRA

System in one assay: not listed separately
The experiment in a line: StAR promoter reporter inhibitors, counter-screen for LRH-1 inverse agonist project, cell-based, luminescence, high throughput (AID 651611; in the data active = inhibition above about 28%). The conditions noted are these: StAR promoter luciferase reporter counterscreen, at 3.6 µM, stronger effect = higher value.
As usually defined, the inhibition is the relative decrease from the control value, in per cent. With `COc1ccc(NC(=O)COc2ccc(N(C)S(=O)(=O)c3ccc(Cl)cc3)cc2)cc1OC`, the inhibition is 18.5%.

Regarding `CCOCC(=O)Nc1ccc(S(=O)(=O)NCCc2ccccc2)cc1`, the inhibition is 10.5%.

In the case of `O=C(CCl)N1CCN(C(=O)C2COc3ccccc3O2)CC1` (stereo not given), the inhibition was 18.7%.

Consider `CC1OC(CC(=O)O)CC2=C1C(=O)c1c(O)cccc1C2=O` (stereo not given), for which the inhibition was 95.4% (active).

As for `CC[n+]1c(/C=C/c2ccc(N(C)C)cc2)ccc2ccccc21`, the inhibition was 71.9% (active).

Regarding `COc1ccc(NC(=O)COC(=O)c2cc(S(=O)(=O)N3CCCC3)ccc2O)cc1`, the inhibition is 4.86%.

As to `NS(=O)(=O)c1ccc(O)c(NC(=O)c2ccc([N+](=O)[O-])o2)c1`, the inhibition is 13.8%.

Regarding `Cc1nn(Cc2ccc(Cl)cc2)c(C)c1NC(=O)c1ccc([N+](=O)[O-])cc1`, the inhibition was 36.1% (active).

`CC(=NNC(=S)N1CCN(c2ccccn2)CC1)c1nccs1`: the inhibition was 82.9% (active).

In the case of `O=C(Nc1ccc2oc(-c3cccnc3)nc2c1)c1ccc([N+](=O)[O-])o1`, the inhibition was 8.01%.

Take `O=C(CN1CCN(c2ncccn2)CC1)N1CCCc2c1c(=O)oc1ccc(O)cc21`: the inhibition was 13%.

As for `Cc1cc(C)c2c(NC(=O)CCl)nn(C)c2n1`, the inhibition was 46.8% (active).

`CCN1C(=O)c2cccc3c(NC(=O)c4ccc(S(=O)(=O)N5CCOCC5)cc4)ccc1c23`: the inhibition is 40.3% (active).

On to `COc1ccc(NC(=O)CN2C(=O)NC(C)(c3ccc(C)cc3)C2=O)c([N+](=O)[O-])c1` (stereo not given), for which the inhibition is 9.06%.

As for `CCOC(=O)C1CCCN(S(=O)(=O)c2ccc(S(=O)(=O)N(CC)CC)cc2)C1` (stereo not given), the inhibition was 18.1%.

For `CCn1c(=NC(=O)CCS(=O)(=O)c2ccccc2)sc2cccc(OC)c21`, the inhibition is 6.25%.

As for `CSc1ccc(COC(=O)c2cc([N+](=O)[O-])ccc2N2CCOCC2)cc1`, the inhibition is 61.7% (active).

Regarding `CCCc1cc(=O)oc2c(C)c(OCC(=O)NC3CC(C)(C)NC(C)(C)C3)ccc12`, the inhibition was 6.86%.

For `COC(=O)CNc1nc(-c2cccnc2)nc2ccccc12`, the inhibition was 16.8%.

Consider `Cc1ccc(NC(=O)CCl)c(C)c1`, for which the inhibition was 35% (active).

As to `Nc1ccc(Nc2ccncc2[N+](=O)[O-])cc1`, the inhibition was 2.61%.

For `Nc1nc(-c2ccccc2)c(CCCOc2ccc(NC(=O)CBr)cc2)c(=O)[nH]1`, the inhibition was 15.7%.

On to `CC(CCc1ccccc1)NC(=O)COc1ccc(S(=O)(=O)N2CCOCC2)cc1[N+](=O)[O-]` (stereo not given), for which the inhibition is -7.62%.

For the compound `COCCn1c(C)cc(/C=C(\C#N)C(=O)OCC(=O)Nc2ccc(S(N)(=O)=O)cc2)c1C`, the inhibition was 11.2%.

As to `CC(=O)C(C(C)=O)c1c(Cl)c(O)c(O)c2c(C(=O)c3ccccc3)coc12`, the inhibition is 73.1% (active).

With `Cc1ccc(NC(=O)CSc2sc3c(O)cc(=O)[nH]c3c2C#N)c(F)c1`, the inhibition is 7.65%.

On to `CC(=O)Nc1ccc(NC(=O)COC(=O)c2c(C)nn(-c3ccccc3)c2C)cc1`, for which the inhibition was 10.2%.

For the compound `CCN(Cc1ccccc1)c1ccc(/C=N/N2CCOCC2)cc1`, the inhibition is -41.2%.

For the compound `CC1(C)CC(=O)C=C(c2cccs2)C1`, the inhibition is 0.35%.

With `CCOC(=O)N1CCN(C(=O)CCl)CC1`, the inhibition was 11%.

In the case of `Cc1cc(C(=O)N/N=C/c2ccc([N+](=O)[O-])o2)c(C)o1`, the inhibition was 9.16%.

Regarding `CCOC(=O)N1CCc2cc(OC)c(OC)c3c2c1cc1cc(OC)c(OC)cc13`, the inhibition was 60.1% (active).

For the compound `Cc1cc(Br)ccc1NC(=O)CN1C(=O)CCC1=O`, the inhibition is 7.63%.

As for `O=C(COc1ccc2c3c(c(=O)oc2c1)CCCC3)NCCN1CCOCC1`, the inhibition was 0.51%.

Consider `CN(C)S(=O)(=O)c1cccc(C(=O)OCC(=O)Nc2ccc3c(c2)OCCO3)c1`, for which the inhibition is 17.9%.

Turning to `COc1cc(/C=N/Nc2snc(SC)c2C#N)ccc1O`, the inhibition is 13.1%.

Regarding `C/C=C/c1ccc(OCCOc2ccc(C=O)cc2OC)c(OC)c1`, the inhibition was 11.4%.

As to `COc1cccc(NC(=O)N(C)C[C@H]2Oc3cc(C#Cc4ccncc4)ccc3S(=O)(=O)N([C@H](C)CO)C[C@H]2C)c1`, the inhibition was 28% (active).

For the compound `CCOC(=O)c1ccc(Nc2nc(-c3cccnc3)nc3ccccc23)cc1`, the inhibition was 44.5% (active).

Consider `O=C(COC(=O)CCN1C(=O)C2CC=CCC2C1=O)NCCc1ccccc1` (stereo not given), for which the inhibition was 11.9%.

Another assay addresses Nuclear receptor subfamily 5 group A member 2 (Homo sapiens) (UniProt O00482). In words: NR5A2 activity suppression in reporter cells – cell-based, luminescence, confirmation (AID 651613).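 Note: HEK293T cells co-transfected with LRH-1 and StAR promoter luciferase reporter; 0% = vehicle wells and 100% = parental cells lacking receptor.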 The note with it: cell-based LRH-1 luciferase reporter, inverse agonism; at 3.6 µM; stronger effect = higher value. Background: Reporter assays use an easily measured gene product as a stand-in for the process of interest.
Regarding `COc1ccc(NC(=O)COc2ccc(N(C)S(=O)(=O)c3ccc(Cl)cc3)cc2)cc1OC`, the inhibition was 67.1% (active).

Consider `CCOCC(=O)Nc1ccc(S(=O)(=O)NCCc2ccccc2)cc1`, for which the inhibition was 48.3% (active).

`O=C(CCl)N1CCN(C(=O)C2COc3ccccc3O2)CC1` (stereo not given): the inhibition was 57.3% (active).

Regarding `CC1OC(CC(=O)O)CC2=C1C(=O)c1c(O)cccc1C2=O` (stereo not given), the inhibition was 111% (active).

Consider `CC[n+]1c(/C=C/c2ccc(N(C)C)cc2)ccc2ccccc21`, for which the inhibition was 103% (active).

As to `COc1ccc(NC(=O)COC(=O)c2cc(S(=O)(=O)N3CCCC3)ccc2O)cc1`, the inhibition was 52% (active).

Turning to `NS(=O)(=O)c1ccc(O)c(NC(=O)c2ccc([N+](=O)[O-])o2)c1`, the inhibition is 67.2% (active).

For the compound `Cc1nn(Cc2ccc(Cl)cc2)c(C)c1NC(=O)c1ccc([N+](=O)[O-])cc1`, the inhibition was 55.9% (active).

Regarding `CC(=NNC(=S)N1CCN(c2ccccn2)CC1)c1nccs1`, the inhibition was 91.2% (active).

With `O=C(Nc1ccc2oc(-c3cccnc3)nc2c1)c1ccc([N+](=O)[O-])o1`, the inhibition is 58.1% (active).

Turning to `O=C(CN1CCN(c2ncccn2)CC1)N1CCCc2c1c(=O)oc1ccc(O)cc21`, the inhibition is 62.6% (active).

Regarding `Cc1cc(C)c2c(NC(=O)CCl)nn(C)c2n1`, the inhibition is 64.2% (active).

Turning to `CCN1C(=O)c2cccc3c(NC(=O)c4ccc(S(=O)(=O)N5CCOCC5)cc4)ccc1c23`, the inhibition was 62% (active).

As to `COc1ccc(NC(=O)CN2C(=O)NC(C)(c3ccc(C)cc3)C2=O)c([N+](=O)[O-])c1` (stereo not given), the inhibition was 56.2% (active).

With `CCOC(=O)C1CCCN(S(=O)(=O)c2ccc(S(=O)(=O)N(CC)CC)cc2)C1` (stereo not given), the inhibition was 60.3% (active).

For `CCn1c(=NC(=O)CCS(=O)(=O)c2ccccc2)sc2cccc(OC)c21`, the inhibition is 108% (active).

As to `CSc1ccc(COC(=O)c2cc([N+](=O)[O-])ccc2N2CCOCC2)cc1`, the inhibition was 57.5% (active).

As to `CCCc1cc(=O)oc2c(C)c(OCC(=O)NC3CC(C)(C)NC(C)(C)C3)ccc12`, the inhibition was 53% (active).

Regarding `COC(=O)CNc1nc(-c2cccnc2)nc2ccccc12`, the inhibition is 44.6% (active).

For the compound `Cc1ccc(NC(=O)CCl)c(C)c1`, the inhibition is 59.3% (active).

Turning to `Nc1ccc(Nc2ccncc2[N+](=O)[O-])cc1`, the inhibition was 65.6% (active).

In the case of `Nc1nc(-c2ccccc2)c(CCCOc2ccc(NC(=O)CBr)cc2)c(=O)[nH]1`, the inhibition was 61.6% (active).

As for `CC(CCc1ccccc1)NC(=O)COc1ccc(S(=O)(=O)N2CCOCC2)cc1[N+](=O)[O-]` (stereo not given), the inhibition was 35.2%.

Regarding `COCCn1c(C)cc(/C=C(\C#N)C(=O)OCC(=O)Nc2ccc(S(N)(=O)=O)cc2)c1C`, the inhibition was 52.6% (active).

For `CC(=O)C(C(C)=O)c1c(Cl)c(O)c(O)c2c(C(=O)c3ccccc3)coc12`, the inhibition is 100% (active).

Regarding `Cc1ccc(NC(=O)CSc2sc3c(O)cc(=O)[nH]c3c2C#N)c(F)c1`, the inhibition is 57.1% (active).

Turning to `CC(=O)Nc1ccc(NC(=O)COC(=O)c2c(C)nn(-c3ccccc3)c2C)cc1`, the inhibition is 51.6% (active).

Take `CCN(Cc1ccccc1)c1ccc(/C=N/N2CCOCC2)cc1`: the inhibition was 26%.

As for `CC1(C)CC(=O)C=C(c2cccs2)C1`, the inhibition is 47.2% (active).

Consider `CCOC(=O)N1CCN(C(=O)CCl)CC1`, for which the inhibition was 56% (active).

Regarding `Cc1cc(C(=O)N/N=C/c2ccc([N+](=O)[O-])o2)c(C)o1`, the inhibition was 71.5% (active).

In the case of `CCOC(=O)N1CCc2cc(OC)c(OC)c3c2c1cc1cc(OC)c(OC)cc13`, the inhibition is 70.3% (active).

On to `Cc1cc(Br)ccc1NC(=O)CN1C(=O)CCC1=O`, for which the inhibition was 58.1% (active).

Regarding `O=C(COc1ccc2c3c(c(=O)oc2c1)CCCC3)NCCN1CCOCC1`, the inhibition is 41.4% (active).

Regarding `CN(C)S(=O)(=O)c1cccc(C(=O)OCC(=O)Nc2ccc3c(c2)OCCO3)c1`, the inhibition is 51.5% (active).

Take `COc1cc(/C=N/Nc2snc(SC)c2C#N)ccc1O`: the inhibition was 28.3%.

Turning to `C/C=C/c1ccc(OCCOc2ccc(C=O)cc2OC)c(OC)c1`, the inhibition is 44.7% (active).

As for `COc1cccc(NC(=O)N(C)C[C@H]2Oc3cc(C#Cc4ccncc4)ccc3S(=O)(=O)N([C@H](C)CO)C[C@H]2C)c1`, the inhibition was 50.6% (active).

`CCOC(=O)c1ccc(Nc2nc(-c3cccnc3)nc3ccccc23)cc1`: the inhibition was 49.6% (active).

Turning to `O=C(COC(=O)CCN1C(=O)C2CC=CCC2C1=O)NCCc1ccccc1` (stereo not given), the inhibition is 40.1%.
